Experiment [1] in a line: small molecules captured by biotinylated probe aFSTL3 – biochemical, small-molecule microarray, fluorescence 635/667, stem cell growth factor project, primary screen (AID 1064).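 Also: measures binding of the biotinylated anti-FSTL3 antibody to printed compounds.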 As to conditions: higher = more signal.
A short description of experiment [2]: binders from COS7 lysate, DM2A8 probe, primary screen, torsin A project, cell lysate, small-molecule microarray, fluorescence 635/667 (AID 1065). Particulars: higher = more signal, COS7 lysate expressing mutant human TOR1A.
Experiment [3] is described as follows: small molecules captured by biotinylated probe aFGF2 – biochemical, small-molecule microarray, fluorescence 635/667, stem cell growth factor project, primary screen (AID 1067).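 Also: measures binding of biotinylated aFGF2 protein to printed compounds on slides; z-score merges feature fluorescence and signal-to-noise across triplicate slides.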 As to conditions: higher = more signal.
Experiment [4] is described as follows: small molecules captured by biotinylated probe aFGF10 – biochemical, small-molecule microarray, fluorescence 635/667, stem cell growth factor project, primary screen (AID 1071).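 Also: score merges 667 nm spot intensity and signal to noise from triplicate slides.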 Particulars: higher = more signal.
Experiment [5] concerns the target Neurogenic locus notch homolog protein 2 (Homo sapiens) (UniProt Q04721). Description: small molecules binding Notch2 protein – biochemical, small-molecule microarray, 635 nm fluorescence, stem cell growth factors, primary screen (AID 1073). As to conditions: higher = more signal.
The target in experiment [6] is Pro-neuregulin-1, membrane-bound isoform (Homo sapiens) (UniProt Q02297). Description: small molecules binding neuregulin-1 protein – biochemical, small-molecule microarray, fluorescence 635/667, psychiatric disease protein project, primary screen (AID 1075).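 Also: score combines 667 nm spot fluorescence with signal to noise.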 Particulars: NRG1 binding, 635 nm fluorescence, higher = more signal.
Experiment [7] relates to Neuregulin-1 EGF-like domain. Description: small molecules binding NRG1 EGF domain – biochemical, small-molecule microarray, 635 nm fluorescence, primary screen (AID 1081).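 Also: binding of the protein to compounds printed on small-molecule microarray slides.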 Particulars: higher = more signal.
Experiment [8] in a line: FRG1 expression reporter modulators in myotubes – cell-based, C2C12 myotubes, firefly/Renilla luciferase, luminescence, FRG1 inhibition for FSHD, primary screen (AID 1084). As to conditions: FRG1 promoter luciferase, higher = more signal, called active from +8 up or from −8 down.
Experiment [9] in a line: small molecules captured by biotinylated probe aFST – biochemical, small-molecule microarray, fluorescence 635/667, stem cell growth factor project, primary screen (AID 1086).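 Also: score merges 667 nm fluorescence with signal-to-noise of each printed compound spot.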 Particulars: higher = more signal.
Experiment [10] is described as follows: binders of probe aHhip on microarray, primary screen, stem cell growth factor project, biochemical, small-molecule microarray, fluorescence 635/667 (AID 1087).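 Also: score merges spot fluorescence at 667nm with spot signal to noise ratio.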 Particulars: higher = more signal.
Experiment [11] has as its system PRMT1 (protein arginine N-methyltransferase 1). The experiment in a line: small molecules binding arginine methyltransferase PRMT1 – biochemical, small-molecule microarray, 635 nm fluorescence, primary screen (AID 1088).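 Also: binding of Prmt1 protein to compounds spotted on small-molecule microarray slides.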 Particulars: higher = more signal.
Experiment [12] can be described thus: growth effects on S. cerevisiae YJM789 – YJM789 clinical isolate, OD600, 24 h, basal, primary screen (AID 1089).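 Also: growth of clinical yeast isolate S. cerevisiae YJM 789 seeded 1000 cells per well; test concentration not given here.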 As to conditions: higher = more signal, called active from +8 up or from −8 down.
The nature of experiment [13]: S. pombe growth modifiers, basal conditions – strain 972, OD600, 24 h, no modulator, primary screen (AID 1090).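 Also: basal condition with compound alone and no growth modifier present; test concentration not given here.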 As to conditions: S. pombe 972 growth, higher = more signal, called active from +8 up or from −8 down.
A short description of experiment [14]: budding yeast growth modifiers under rapamycin – strain BY4716, OD600, 96 h, primary screen (AID 1091). Also: test concentration not given here. As to conditions: S. cerevisiae BY4716 + rapamycin, higher = more signal, called active from +8 up or from −8 down.
The target of experiment [15] is Torsin-1A-interacting protein 2 (Homo sapiens) (UniProt Q8NFQ8). The experiment in a line: small molecules binding lysate-expressed LULL1 – cell lysate, human LULL1 lysate, 635/667 nm fluorescence, primary screen (AID 1092).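 Also: probe is lysate of COS7 cells overexpressing human LULL1; score merges per-feature 667 nm fluorescence with signal-to-noise.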 As to conditions: small-molecule microarray, hLULL1 lysate binding, 635 nm fluorescence; higher = more signal.
A short description of experiment [16]: optical density change of DRC41 E. coli – strain DRC41, OD650, 24 h, E. coli filamentation project, primary screen (AID 1093).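 Also: MC1000 strain lacking acrAB efflux and sulA so SOS filamentation is blocked; test concentration not given here.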 As to conditions: E. coli DRC41 growth, higher = more signal, called active from +8 up or from −8 down.
A short description of experiment [17]: probe aLefty2 binding to arrayed compounds – biochemical, biotinylated probe, 635/667 nm fluorescence, primary screen (AID 1094).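 Also: score merges spot fluorescence near 667 nm with spot signal-to-noise ratio.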 As to conditions: small-molecule microarray, higher = more signal.
The test system of experiment [18] is Noggin (protein binding on small-molecule microarray). The experiment in a line: small molecules binding Noggin protein – biochemical, 635/667 nm fluorescence, primary screen (AID 1095).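 Also: score merges 667 nm feature fluorescence with signal to noise over triplicate slides.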 Particulars: 635 nm fluorescence, higher = more signal.
In experiment [19] the target is Neurogenic locus notch homolog protein 3 (Homo sapiens) (UniProt Q9UM47). The experiment in a line: small molecules binding NOTCH3 protein – biochemical, 635/667 nm fluorescence, primary screen (AID 1096). As to conditions: small-molecule microarray, 635 nm fluorescence, higher = more signal.
Experiment [20] can be described thus: probe aEGFR binding to arrayed compounds – biochemical, biotinylated probe, 635/667 nm fluorescence, primary screen (AID 1097).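 Also: probe is a biotinylated anti-EGFR antibody binding compounds printed on slides; score combines fluorescence near 667 nm and signal to noise of each spot.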 As to conditions: small-molecule microarray, higher = more signal.

Active and inactive are the calls of the source.

Torsin-1A-interacting protein 2 (Homo sapiens), sequence (Q8NFQ8 whole entry, looked up): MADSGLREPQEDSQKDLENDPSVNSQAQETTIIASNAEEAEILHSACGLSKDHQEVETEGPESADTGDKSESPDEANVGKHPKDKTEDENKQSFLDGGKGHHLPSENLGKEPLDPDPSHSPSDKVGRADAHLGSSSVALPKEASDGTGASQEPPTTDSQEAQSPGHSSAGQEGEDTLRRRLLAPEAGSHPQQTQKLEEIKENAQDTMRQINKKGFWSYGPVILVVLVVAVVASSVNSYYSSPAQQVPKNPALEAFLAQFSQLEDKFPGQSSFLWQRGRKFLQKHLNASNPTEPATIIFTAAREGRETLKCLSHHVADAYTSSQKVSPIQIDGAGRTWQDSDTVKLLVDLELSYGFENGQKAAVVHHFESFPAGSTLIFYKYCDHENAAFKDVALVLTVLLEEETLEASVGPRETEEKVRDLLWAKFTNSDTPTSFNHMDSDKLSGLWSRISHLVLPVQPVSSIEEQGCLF
Pro-neuregulin-1, membrane-bound isoform (Homo sapiens), sequence (Q02297 whole entry, looked up, the tested form may be a part, canonical isoform): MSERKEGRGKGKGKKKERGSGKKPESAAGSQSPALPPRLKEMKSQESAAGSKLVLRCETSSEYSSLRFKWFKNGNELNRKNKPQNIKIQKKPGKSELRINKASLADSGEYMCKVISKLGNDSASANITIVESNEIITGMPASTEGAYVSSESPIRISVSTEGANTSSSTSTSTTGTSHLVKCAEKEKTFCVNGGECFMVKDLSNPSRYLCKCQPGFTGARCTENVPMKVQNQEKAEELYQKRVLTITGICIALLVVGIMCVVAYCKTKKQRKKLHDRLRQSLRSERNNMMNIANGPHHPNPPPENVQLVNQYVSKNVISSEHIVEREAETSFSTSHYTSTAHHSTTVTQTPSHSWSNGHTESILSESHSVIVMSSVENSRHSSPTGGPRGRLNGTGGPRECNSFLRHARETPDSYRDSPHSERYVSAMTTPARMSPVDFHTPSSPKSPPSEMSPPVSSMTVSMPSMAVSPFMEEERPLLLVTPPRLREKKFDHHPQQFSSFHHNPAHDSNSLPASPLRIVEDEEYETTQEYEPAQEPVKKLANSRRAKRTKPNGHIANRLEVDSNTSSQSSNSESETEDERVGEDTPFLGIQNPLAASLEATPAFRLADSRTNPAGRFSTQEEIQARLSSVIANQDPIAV
Neurogenic locus notch homolog protein 3 (Homo sapiens), sequence (Q9UM47 whole entry, looked up): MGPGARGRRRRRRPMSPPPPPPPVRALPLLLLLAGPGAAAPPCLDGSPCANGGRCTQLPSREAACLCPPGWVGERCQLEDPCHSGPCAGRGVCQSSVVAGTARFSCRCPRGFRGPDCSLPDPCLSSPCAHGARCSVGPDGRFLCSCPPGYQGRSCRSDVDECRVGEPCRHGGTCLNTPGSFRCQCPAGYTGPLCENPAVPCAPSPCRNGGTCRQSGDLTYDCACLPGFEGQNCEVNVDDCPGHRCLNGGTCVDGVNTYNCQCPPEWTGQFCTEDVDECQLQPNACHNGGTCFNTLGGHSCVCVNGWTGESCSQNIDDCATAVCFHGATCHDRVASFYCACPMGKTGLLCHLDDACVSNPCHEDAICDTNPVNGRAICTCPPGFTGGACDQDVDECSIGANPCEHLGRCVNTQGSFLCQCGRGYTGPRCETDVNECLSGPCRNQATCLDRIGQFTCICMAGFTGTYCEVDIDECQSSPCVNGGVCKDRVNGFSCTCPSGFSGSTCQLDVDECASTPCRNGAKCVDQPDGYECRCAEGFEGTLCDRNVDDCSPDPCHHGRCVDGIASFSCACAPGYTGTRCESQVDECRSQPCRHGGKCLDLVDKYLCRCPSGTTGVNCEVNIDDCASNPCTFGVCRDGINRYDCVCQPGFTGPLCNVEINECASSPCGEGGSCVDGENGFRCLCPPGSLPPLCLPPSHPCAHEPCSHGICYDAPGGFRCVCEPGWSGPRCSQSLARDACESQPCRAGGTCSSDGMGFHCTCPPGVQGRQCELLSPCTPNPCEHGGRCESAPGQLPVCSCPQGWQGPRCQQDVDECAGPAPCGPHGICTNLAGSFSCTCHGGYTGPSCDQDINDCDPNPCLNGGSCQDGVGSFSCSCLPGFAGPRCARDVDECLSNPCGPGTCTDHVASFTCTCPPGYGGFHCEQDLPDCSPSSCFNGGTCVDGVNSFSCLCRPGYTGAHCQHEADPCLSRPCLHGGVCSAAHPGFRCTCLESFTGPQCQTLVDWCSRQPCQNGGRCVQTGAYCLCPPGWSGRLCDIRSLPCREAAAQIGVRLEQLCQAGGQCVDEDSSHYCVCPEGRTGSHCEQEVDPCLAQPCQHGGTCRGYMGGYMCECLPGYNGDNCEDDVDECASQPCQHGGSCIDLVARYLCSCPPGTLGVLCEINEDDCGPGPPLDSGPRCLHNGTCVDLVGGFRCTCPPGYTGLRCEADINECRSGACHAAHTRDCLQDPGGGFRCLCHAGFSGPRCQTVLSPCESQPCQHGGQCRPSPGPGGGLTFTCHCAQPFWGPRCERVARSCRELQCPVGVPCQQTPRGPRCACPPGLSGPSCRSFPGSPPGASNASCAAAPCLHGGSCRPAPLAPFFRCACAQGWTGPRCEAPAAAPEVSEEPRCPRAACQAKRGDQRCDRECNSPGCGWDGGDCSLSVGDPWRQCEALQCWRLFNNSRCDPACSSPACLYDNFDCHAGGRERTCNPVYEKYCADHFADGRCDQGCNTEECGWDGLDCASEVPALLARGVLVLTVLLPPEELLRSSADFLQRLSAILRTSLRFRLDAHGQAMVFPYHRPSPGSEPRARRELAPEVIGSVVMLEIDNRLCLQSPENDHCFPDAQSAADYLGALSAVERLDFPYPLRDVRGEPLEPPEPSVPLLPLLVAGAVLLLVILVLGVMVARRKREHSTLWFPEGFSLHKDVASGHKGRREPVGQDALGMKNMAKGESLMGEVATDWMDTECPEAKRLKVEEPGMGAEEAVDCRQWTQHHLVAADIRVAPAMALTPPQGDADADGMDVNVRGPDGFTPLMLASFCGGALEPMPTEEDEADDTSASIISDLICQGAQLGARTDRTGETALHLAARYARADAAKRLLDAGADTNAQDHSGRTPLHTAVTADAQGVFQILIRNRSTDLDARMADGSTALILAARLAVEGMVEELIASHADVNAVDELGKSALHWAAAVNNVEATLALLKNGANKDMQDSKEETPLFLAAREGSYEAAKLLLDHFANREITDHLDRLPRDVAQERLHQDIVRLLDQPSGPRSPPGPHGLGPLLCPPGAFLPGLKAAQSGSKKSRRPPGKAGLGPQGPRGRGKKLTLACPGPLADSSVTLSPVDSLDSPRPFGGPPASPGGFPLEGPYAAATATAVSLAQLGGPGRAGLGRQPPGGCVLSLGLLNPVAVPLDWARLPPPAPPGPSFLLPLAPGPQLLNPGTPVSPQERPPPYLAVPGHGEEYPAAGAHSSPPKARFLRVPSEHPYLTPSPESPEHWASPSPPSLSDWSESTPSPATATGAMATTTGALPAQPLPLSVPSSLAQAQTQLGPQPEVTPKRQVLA

With `Cc1ccc(F)cc1S(=O)(=O)N[C@@H]1CCN(Cc2ccc(-c3ccccc3)cc2)C1`, the composite z-score was 0.111 in experiment [1]; 0.504 in [2]; -0.0894 in experiment [3]; 1.04 in experiment [4]; 0.332 in [5]; 0.0558 in experiment [6]. The composite z-score was found to be 1.07 in experiment [7]; 0.204 in experiment [9]; 0.107 in experiment [10]; 0.126 in experiment [11]; 0.12 in [15]; 0.144 in experiment [17]. Further, the composite z-score is 0.713 in experiment [18], 0.481 in experiment [19] and -0.0565 in experiment [20]. Further, the z-score in [8] was -1.72 (inactive); in [12], -26.5 (active); in experiment [13], -21.3 (active); in experiment [14], -4.06 (inactive); in [16] it was -19.9 (active).

`COc1ccc([Si](C)(C)[C@@H]2[C@@H](CCn3cc([C@H](O)c4ccccc4)nn3)O[C@]3(C(=O)N(Cc4cccc(N5CCOC5=O)c4)c4ccccc43)[C@H]2C)cc1`: the composite z-score was 0.752 in [1]; -0.268 in experiment [2]; -0.152 in experiment [3]; -0.368 in experiment [4]; -1.11 in [5]; 0.0895 in [6]. For the same compound, the composite z-score was -0.0072 in experiment [7]; -0.64 in [9]; -0.236 in experiment [10]; -0.217 in experiment [11]; 0.697 in experiment [15]; -0.117 in [17]. The composite z-score in experiment [18] is -0.89; in [19] it was -1.29; in experiment [20] it was -0.278. The z-score in experiment [8] was 1.34 (inactive); in experiment [12], 1.56 (inactive); in experiment [13], 1.45 (inactive); in [14], 3.61 (inactive); in [16], 0.894 (inactive).

For `C=CC[C@@]1(C(=O)NCC(O)CO)N=C(c2ccc(OCCCO)cc2)O[C@@H]1c1ccccc1N=[N+]=[N-]` (stereo not given in full), the composite z-score was 0.638 in experiment [1]; 1.22 in experiment [2]; 0.0485 in experiment [3]; 0.12 in experiment [4]; 0.579 in experiment [5]; 1.71 in experiment [6]. Moreover, the composite z-score in experiment [7] was 1.3; in experiment [9] it was 1.39; in experiment [10], 0.158; in experiment [11], 1.18; in experiment [15] it was 3.79; in experiment [17] it was 0.208. In addition, the composite z-score in experiment [18] amounted to 0.84; in experiment [19], 1.04; in experiment [20], 0.0376. Further, the z-score in experiment [8] was 3.08 (inactive); in experiment [12], -0.711 (inactive); in [13] it was -1.89 (inactive); in [14], 0.068 (inactive); in experiment [16] it was 1.01 (inactive).

As to `O=C(O)[C@H]1C[C@H]2C(=O)NCC(=O)N2[C@H]1c1ccc(O)cc1`, the composite z-score was 0.136 in [1]; 0.202 in [2]; -0.0996 in [3]; -0.224 in [4]; -0.424 in [5]; -0.235 in experiment [6]. Further, the composite z-score in experiment [7] was 1.4; in experiment [9] it was 0.025; in experiment [10], -0.226; in experiment [11], 0.294; in experiment [15], 1.05; in experiment [17], -0.025. Moreover, the composite z-score was 0.884 in experiment [18], 0.55 in experiment [19] and 0.308 in experiment [20]. For the same compound, the z-score in experiment [8] was 3.81 (inactive); in experiment [12] it was -0.512 (inactive); in [13] it was -0.81 (inactive); in experiment [14] it was -0.373 (inactive); in experiment [16], 1.68 (inactive).

With `O=C1OCCC=C[C@H]2OC34C=CCN(Cc5ccccc5)C(=O)[C@H]3N(CCCCCCO)C(=O)[C@@H]4C12` (stereo not given in full), the composite z-score in [1] is 0.359; in experiment [2], -1.01; in experiment [3] it was -0.196; in experiment [4], -0.384; in [5] it was -0.91; in experiment [6] it was 1.88. Moreover, the composite z-score in experiment [7] was 0.92; in [9], -0.26; in experiment [10], -0.621; in experiment [11], 0.831; in experiment [15], 3.21; in experiment [17] it was -0.42. Further, the composite z-score in [18] is -0.485; in experiment [19] it was 0.127; in experiment [20], -0.309. For the same compound, the z-score in [8] is -0.386 (inactive); in experiment [12], 0.104 (inactive); in [13], -0.0853 (inactive); in [14], -0.0696 (inactive); in experiment [16], 0.801 (inactive).
